Bioassay records deposited in PubChem BioAssay by National Center for Advancing Translational Sciences (NCATS).
Shown are actives, neighbours in structure and some others; about 19% of the full set was active somewhere.
VP16 counter = VP16 counterscreen qHTS for inhibitors of ROR gamma transcriptional activity. Drosophila S2 Gal4-VP16 UAS-luciferase, luminescence, 20 h. Potency, µM (series often up to 53.6 µM), without a hit: top-dose activity, negative = inhibition, usual class: inhibitors. hit rate 3.5% among 310,000;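 further: Gal4-VP16 expression switched on by copper sulfate through the metallothionein promoter; nearly all actives have a fitted effect of over 50% in size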
TDP1 cell noCPT = qHTS for Inhibitors of human tyrosyl-DNA phosphodiesterase 1 (TDP1): qHTS in cells in absence of CPT; Potency, µM (highest dose often 46.2 µM), for the others: top-dose activity change, negative = growth inhibition, hits mostly inhibitors; DT40 Tdp1-/- hTDP1 cells, no CPT, ATP luminescence, 48 h; hit rate 15% among 420,000; further: nearly all actives have a fitted effect of over 55% in size
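Luminescent ATP content (CellTiter-Glo) served as the growth readout. Knockout chicken DT40 cells expressing human TDP1 were exposed to compounds without camptothecin for a minimum 48 hr at 37 °C.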
RORgamma inh = qHTS for inhibitors of ROR gamma transcriptional activity | Nuclear receptor ROR-gamma (Mus musculus), P51450 | hit rate 5.4% among 310,000 | Drosophila S2 Gal4-RORgamma UAS-luciferase reporter, 20 h | AID 2551, 2010 | Potency, µM (series often up to 53.6 µM), for the others: at the highest dose activity change, negative = inhibition, hits mostly inhibitors; further: nearly all actives have a fitted effect of over 60% in size
Target sequence (P51450 whole entry, looked up, the tested form may be a part): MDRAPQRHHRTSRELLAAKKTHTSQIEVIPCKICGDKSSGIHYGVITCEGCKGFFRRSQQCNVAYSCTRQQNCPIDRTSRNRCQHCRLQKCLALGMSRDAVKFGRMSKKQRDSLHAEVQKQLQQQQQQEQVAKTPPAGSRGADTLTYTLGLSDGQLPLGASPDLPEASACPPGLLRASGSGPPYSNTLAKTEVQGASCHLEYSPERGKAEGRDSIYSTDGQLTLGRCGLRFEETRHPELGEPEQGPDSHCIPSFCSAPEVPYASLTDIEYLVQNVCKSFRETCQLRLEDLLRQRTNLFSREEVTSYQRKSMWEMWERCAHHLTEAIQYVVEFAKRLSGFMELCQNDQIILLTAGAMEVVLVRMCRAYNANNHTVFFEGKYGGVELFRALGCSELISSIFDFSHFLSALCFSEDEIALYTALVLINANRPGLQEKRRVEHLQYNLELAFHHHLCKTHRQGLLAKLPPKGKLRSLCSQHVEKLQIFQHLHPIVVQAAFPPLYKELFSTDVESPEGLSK
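Using a luciferase readout, inhibitors were identified by reduced reporter activity in Drosophila cells coexpressing a copper-inducible Gal4–ROR gamma fusion and UAS-driven Photinus luciferase, incubated 20 hr after 700 uM copper sulfate.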
TDP1 cell CPT = qHTS for Inhibitors of human tyrosyl-DNA phosphodiesterase 1 (TDP1): qHTS in cells in presence of CPT | chicken DT40 Tdp1-/-;hTDP1 cells + 20 nM CPT, ATP luminescence, 48 h | Potency, µM (titrated, usually from 46.2 µM), without a hit: at the highest dose activity change, negative = growth inhibition, usual class: inhibitors | hit rate 12% among 420,000 | AID 686979, 2013; further: nearly all actives have a fitted effect of over 55% in size
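Cell growth measured by CellTiter-Glo luminescence after a minimum 48 h, 37 C compound exposure with 20 nM CPT in Tdp1-knockout DT40 cells stably expressing hTDP1, seeded 400/well; qHTS titration format.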
TDP1 block = qHTS Assay for Inhibitors of Tyrosyl-DNA Phosphodiesterase (TDP1); Tyrosyl-DNA phosphodiesterase 1 (Homo sapiens), Q9NUW8; recombinant TDP1, AlphaScreen DNA substrate cleavage; Potency, µM (highest dose often 130 µM), for inactives: at the highest dose activity change, negative = inhibition, hits mostly inhibitors; hit rate 0.28% among 350,000; AID 485290, 2010; further: nearly all actives have a fitted effect of over 40% in size
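Steps: enzyme plus compound, 15 min RT; add biotin/phosphotyrosine-FITC oligonucleotide (15 nM final), react 5 min; add donor/acceptor beads (10 ug/ml final), 10 min; read AlphaScreen. Tdp1 at 1 nM final.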
* = called active by the depositor; ? = inconclusive; . = no result shown; [ ] = another dose, or the depositor's remark. The call rests on the fitted dose curve; in most records, active means well fitted curve in the direction sought with a large enough effect; inconclusive means small, poorly fitted or top-dose-only effect, or another doubt; inactive means no such curve, though single readings can be large; an effect the other way counts as inactive or inconclusive. On the % scale 0 is the no-effect control and ±100 the full control effect; potency means the concentration at half of the fitted maximal effect.

SMILES	VP16 counter	TDP1 cell noCPT	RORgamma inh	TDP1 cell CPT	TDP1 block
COc1cccc(S(=O)(=O)NCc2ccc(C(=O)N3CCN(c4ccccc4)CC3)cc2)c1	2.5%	16.4µM*	?	16.4µM*	5.6%
CCC(C)(C)n1nnnc1C(c1cccs1)N1CCc2ccccc21 (configuration not stated)	11.2µM*	16.4µM*	?	29.1µM*	1.1%
CCOC(=O)c1c(-n2cnnn2)sc2c1CCCC2	-25.6%	-21.2%	-14.3%	-22.0%	0.0%
Cc1cc(SCC(=O)N2c3ccccc3NC(=O)CC2C)nc2ccccc12 (configuration not stated)	.	16.4µM*	.	?	.
COc1ccc(NCc2cc3cc4c(cc3n(CC(=O)Nc3ccc(F)cc3F)c2=O)OCO4)cc1	.	14.6µM*	.	6.51µM*	11.3%
CCOC(=O)c1cnc2c(Cl)c(Cl)ccc2c1Nc1ccc(N(C)C)cc1	.	?	.	-16.5%	.
COc1cc2cc(C(=O)N/N=C/c3ccccc3Cl)[nH]c2cc1OC	-6.7%	23.1µM*	0.1%	?	.
Oc1c(Cl)cc(Cl)cc1Sc1cc(Cl)cc(Cl)c1O	12.6µM*	23.1µM*	?	?	2.7%
CCOC(=O)c1[nH]cnc1C(=O)N[C@@H](C)c1ccccc1	.	-5.5%	.	-4.0%	0.7%
COc1cccc(NS(=O)(=O)c2ccc3c(c2)CCN3C(C)=O)c1	15.8µM*	7.31µM*	?	7.31µM*	.
CCOC(=O)[C@]12CCC=C1N(Cc1cccc3ccccc13)C(=O)[C@H](CC(=O)NCCC(C)C)C2	.	20.6µM*	.	23.1µM*	.
Cc1cccc(NC(=O)c2cnc3ccccn3c2=O)c1	?	-12.3%	2.51µM*	-24.3%	3.1%
Cc1ccc(CSc2nc3ccncc3n2Cc2nc(-c3ccc(Cl)cc3)oc2C)cc1	.	?	.	?	2.5%
Cc1ccccc1-c1ccc(Nc2ccc(N3CCOCC3)cc2)nn1	-6.6%	?	33.1%	?	8.1%
CCC(C)C1C(C#N)=C(N)OC2=C1C(=O)CC(C)(C)C2 (configuration not stated)	3.4%	-27.9%	33.1%	?	7.8%
COc1ccc(CCNC(=O)C2CC3Cn4c(nc5cc6ccccc6cc54)C3N2C)cc1 (configuration not stated)	-1.5%	20.6µM*	3.6%	14.6µM*	0.0%
C/C(=N/NC(=O)C(=O)N/N=C(/C)c1ccccc1)c1ccccc1	-6.4%	.	8.7%	.	4.7%
CCOC(=O)CN=C1CC(C)(C)CC2=C1Sc1ncnc(N(C)C)c1N2	?	23.1µM*	11.2µM*	13µM*	6.2%
CC1=CCC[C@@H]2[C@@](C)(CC/C(C)=C/C(=O)O)[C@H](C)CC[C@@]12C	0.5%	-17.1%	-28.3%	-25.2%	5.3%
CC(=O)c1c(NC(=O)C(C)C)nc(C)nc1-c1ccccc1	-5.3%	-5.4%	-1.0%	0.2%	1.0%
O=C(COC(=O)c1ccc([N+](=O)[O-])o1)NC1CCCc2ccccc21 (configuration not stated)	.	-9.6%	.	-21.3%	-2.6%
O=c1cc(Cn2ccnc2)c2cc(O)ccc2o1	-3.4%	25.1%	-6.3%	-16.4%	.
O=C(Nc1ccccc1F)NC1CCCc2ccccc21 (configuration not stated)	?	2.0%	7.6%	0.9%	2.9%
O=c1cc(-c2ccccc2Cl)oc2c(NS(=O)(=O)c3ccccc3OC(F)(F)F)ccc(O)c12	?	?	?	20.6µM*	.
COC(=O)Cc1ccc(N(Cc2ccccc2F)S(=O)(=O)c2ccc(Cl)cc2)cc1	-16.7%	14.6µM*	39.9%	?	0.0%
SMILES	VP16 counter	TDP1 cell noCPT	RORgamma inh	TDP1 cell CPT	TDP1 block
Cc1ccc(NC(=O)c2cc(S(=O)(=O)Nc3ccc(C)cc3)cs2)cc1	.	23.1µM*	.	23.1µM*	.
Cc1cccc(NC(=S)N/N=C/c2cccc([N+](=O)[O-])c2)c1	-9.0%[0.365 µM]	?	1.12µM*	?	2.6%
COc1ccc(S(=O)(=O)Nc2cc3c(cc2C(C)=O)OCO3)cc1	-3.8%	4.61µM*	-31.1%	10.3µM*	2.8%
COc1ccccc1COCC(O)CNCCc1ccc(C(F)(F)F)cc1 (configuration not stated)	-8.1%	?	-1.9%	?	.
COc1ccc(/C=C/C(=O)CCC(=O)O)cc1	-4.9%	-16.3%	-5.5%	20.9%	5.4%
O=C(CC(c1ccccc1)c1ccco1)Nc1nccs1 (configuration not stated)	-13.2%	14.6µM*	-9.9%	25.9µM*	-2.6%
CCOC(=O)c1cc(-c2ccc(OC)c(S(=O)(=O)NC3CCCCC3)c2)on1	.	-18.2%	.	-2.0%	10.5%
Cc1cccc(NC(=O)c2ccc3c(c2)OCCO3)c1	?	?	?	-24.9%	5.9%[0.0935 µM]
N#Cc1ccc(C(=O)NC(=S)N2CCOCC2)cc1	.	-16.7%	.	-10.0%	1.3%
O=C(O)C1CCCN(S(=O)(=O)c2ccc(F)cc2)C1 (configuration not stated)	-1.5%	3.7%	10.2%	3.3%	2.6%
Brc1ccc(-c2nc3ccccn3c2Nc2ccc3c(c2)OCCO3)o1	.	?	.	25.9µM*	7.0%
Cc1ccsc1/C=N/n1c(-c2cc(-c3ccccc3)n[nH]2)n[nH]c1=S	?	?	2.82µM*	?	4.7%
NC(=S)N/N=C/c1cc([N+](=O)[O-])ccc1Cl	-16.7%	-15.9%	25.1µM*	-6.4%	-2.6%
CCCCC(=O)Nc1ccc2nc(SCC(=O)N3CCc4ccccc43)sc2c1	.	5.8µM*	.	14.6µM*	-3.6%
Cc1ccc(C(=O)N[C@H](C(=O)OCc2nnc(-c3ccccc3)o2)C(C)C)cc1	3.1%	-19.2%	?	-32.5%	2.6%
CCN(CC)C(=O)Cn1cc(S(=O)(=O)CC(=O)N2CCOCC2)c2ccccc21	.	3.9%	.	-0.8%	.
Cc1ccc(N2CCN(C(=O)c3cc(C(=O)c4ccccc4C)c[nH]3)CC2)c(C)c1	1.2%[10 µM]	23.1µM*	20.4%	?	5.4%
COc1cc(OC)c(NS(=O)(=O)c2ccc(Cl)c(C(=O)OC(C)C(=O)N3CCCC3)c2)cc1Cl (configuration not stated)	?	20.6µM*	?	18.4µM*	3.4%
Cc1cccc(N2CCN(S(=O)(=O)c3ccc4oc(=O)c5ncn(C)c5c4c3)CC2C)c1 (configuration not stated)	.	3.6%	.	-11.0%	0.0%
